TEAD-YAP inh: TEAD-YAP interaction inhibition. HEK-TIYL cells, TEAD-Gal4/YAP UAS-luciferase luminescence. inhibition, % at 9.12 µM. 1.4% of 640,000 active. AID 1259422; in the data active = inhibition above about 32%;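 note: 0% = median of test compound wells and 100% = reference inhibitor wells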
MITF primary: human MITF inhibition, primary screen; O75030; AlphaScreen MITF homodimerization, bead proximity signal; inhibition, % at 2.6 µM; 0.91% of 650,000 active; in the data active = inhibition above about 50%;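 note: 0% = vehicle wells with protein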
Target sequence (O75030 whole entry, looked up): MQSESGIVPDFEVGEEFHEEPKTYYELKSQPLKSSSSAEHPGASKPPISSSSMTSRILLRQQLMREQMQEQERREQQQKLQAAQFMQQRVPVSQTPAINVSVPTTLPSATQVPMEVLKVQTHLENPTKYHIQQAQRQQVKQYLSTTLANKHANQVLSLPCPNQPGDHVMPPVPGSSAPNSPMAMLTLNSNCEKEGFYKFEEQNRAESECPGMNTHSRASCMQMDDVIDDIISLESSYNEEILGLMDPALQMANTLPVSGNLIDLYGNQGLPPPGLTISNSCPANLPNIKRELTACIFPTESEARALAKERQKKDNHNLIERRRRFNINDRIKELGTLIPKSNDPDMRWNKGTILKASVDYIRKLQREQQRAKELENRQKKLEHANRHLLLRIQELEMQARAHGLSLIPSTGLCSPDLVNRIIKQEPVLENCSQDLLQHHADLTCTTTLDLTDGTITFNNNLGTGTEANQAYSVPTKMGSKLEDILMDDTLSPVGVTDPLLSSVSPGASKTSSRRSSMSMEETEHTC
GPR151 ag: human GPR151 activation | Q8TDV0 | PathHunter beta-arrestin GPR151 cells, luminescence | activation, % at 11.2 µM | 1% of 650,000 active | AID 1508602; in the data active = activation above about 4.9%;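 note: 0% = median of compound wells and 100% = cells with positive control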
FBW7 act: human FBW7 E3 ligase activation, primary screen | Q969H0 | AlphaScreen FBW7–phospho-cyclin E peptide binding, activator screen | normalized activity (activation), % at 26.1 µM | 0.13% of 650,000 active; in the data active = normalized activity above about 1.9%;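 note: purified mutant Fbw7 with reduced substrate affinity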
* = called active by the depositor. In the library only some 3.4% were active in any assay of this set; here they are far more common.

SMILES	TEAD-YAP inh	MITF primary	GPR151 ag	FBW7 act
C=CCNC(=S)N/N=C(\C)c1ccc2ccccc2c1	4	10	0	0
CCOc1ccc(-c2nc(-c3ccc([N+](=O)[O-])cc3)no2)cc1OCC	-8	-9	-1	0
O=S(=O)(c1ccc2ccccc2c1)N1CCCc2ccccc21	55*	-7	0	0
Cc1[nH]c2ccc(F)cc2c1CCNS(=O)(=O)c1cc([N+](=O)[O-])ccc1Cl	61*	-6	-2	0
C(=C\c1ccc2ccccc2n1)/c1cccnc1	77*	-30	-8	-1
COc1cc(OC)cc(C(=O)Nc2ccc(NC(=O)c3cc(OC)cc(OC)c3)cc2)c1	43*	1	1	0
CCN(CC)c1ccc(N/C(N)=N/c2nc(C)cc(C)n2)cc1 (tested in a mixture with another compound)	58*	17	1	0
CCN(CC)S(=O)(=O)c1ccc2c(c1)nc(CCC(=O)OCC(N)=O)n2C	6	-8	0	0
CCOC(=O)C(=O)C(C#N)c1ccc(OCC(C)C)cc1 (configuration not stated)	1	38	0	0
COC(=O)C1=C(C)NC2=C(C(=O)CC(c3ccccc3)C2)C1c1cc(OC)ccc1OC (configuration not stated)	33*	3	2	0
Cc1nonc1N1CCN(C(=O)c2cc(Cc3ccc(C(C)C)cc3)no2)CC1	-21	-6	0	0
NC(=O)c1cccc2c1NC(C(=O)O)C1CC=CC21 (configuration not stated)	0	57*	0	-2
CCOc1ccc(NC(=S)c2ccccn2)cc1	75*	24	-8	-1
Nc1nc(NCc2ccccc2)cc(-c2ccc3[nH]ccc3c2)n1	34*	0	-1	0
CN(C(=O)c1coc(=O)c2ccccc12)c1ccccc1F	10	-2	0	0
COc1cc2sc(=NC(=O)c3coc4ccccc4c3=O)n(C)c2cc1OC	-2	0	1	0
O=C(Nc1nc2c(s1)CCCC2)c1cc(Cl)sc1Cl	49*	17	-9	0
CCCCC(=O)NC(c1cccc([N+](=O)[O-])c1)c1ccc2cccnc2c1O (configuration not stated)	88*	55*	-2	-1
CCC(=O)Nc1sc2c(c1C#N)CCCC2	0	1	0	0
O=C(CCCO)N=Nc1c(O)[nH]c2ccccc12	1	9	3	0
O=C(Nc1ccc2c(c1)OCCO2)c1ccccc1	12	10	0	0
CC(=O)Nc1cccc(NC(=O)CSc2nc(-c3ccco3)cc(C(F)(F)F)n2)c1	42*	8	2	0
c1ccc2c(Nc3nc(Nc4ccc(N5CCOCC5)cc4)c4ncn(-c5ccsc5)c4n3)nccc2c1	73*	16	-1	0
C#CCNc1c2c(nc3nncn13)CCC2	-6	5	1	0
O=C(CSc1nc2ccccc2[nH]1)Nc1ccc(Cl)cn1	75*	6	1	0
SMILES	TEAD-YAP inh	MITF primary	GPR151 ag	FBW7 act
CC1=NN(c2nc3ccccc3[nH]2)C(=O)C1CCC(C)C (configuration not stated)	73*	31	-2	-1
Cc1cccc(Cc2cnc(NC(=O)CCc3ccc(C)o3)s2)c1	32*	14	0	0
COc1ccc(C(=O)NC(=S)N2CCOCC2)cc1Br	-1	8	-2	1
CCOc1ccc(NC(=O)c2ccc(F)c(S(=O)(=O)N3CCN(C4CCCCC4)CC3)c2)cc1	34*	0	2	0
CCN1/C(=C/C(C)=C/c2sc3ccccc3[n+]2CCO)Sc2ccccc21	39*	44	-1	0
CN(C)c1ccc(/C=C/c2ccc3ccccc3n2)cc1	93*	-35	-10	1
O=C(/C=C/c1cccs1)NC(=S)NC1CCN(Cc2ccccc2)CC1	-5	2	0	0
C=CCNCCOc1cc(C(C)C)ccc1C	-6	3	-1	0
CCc1ccccc1-n1c(=O)oc2ccc(Cl)cc2c1=O	53*	0	0	0
CCN1/C(=C/c2sc3ccccc3[n+]2CCO)Sc2ccccc21	38*	21	2	1
CCOc1ccc2c(c1)C(C)=CC(C)(C)N2S(=O)(=O)c1ccc(Br)cc1	61*	5	1	0
C=CCN1/C(=C/C(=C/c2sc3ccccc3[n+]2CC=C)CC)Sc2ccccc21	83*	52*	4	0
COc1ccc(-c2nc(NCCCN3CCCC3=O)c3ncn(-c4ccccc4)c3n2)cn1	55*	-1	3	0
CN1CCN(CCCCOc2ccccc2C=O)CC1	3	16	0	0
COc1ccc(Cl)cc1Nc1ncnc2c1cnn2-c1ccccc1	-15	10	0	0
Oc1c(CN2CCN(c3cccc(Cl)c3)CC2)cc(Cl)c2cccnc12	7	8	0	-1
C=C(C)CCC(C)N1CCC(Oc2cccc(C(=O)NCCOC)c2)CC1 (configuration not stated)	3	4	-1	0
CC1CCCCC1NC(=O)CN(C)S(=O)(=O)c1ccc2nc(-c3ccccc3)[nH]c2c1 (configuration not stated)	26	54*	1	0
CN(C(=O)c1cccc(S(=O)(=O)N2CCCCC2)c1)c1ccccc1C(=O)O	1	9	2	0
O=C(/C=C/Nc1ccccc1[N+](=O)[O-])c1ccccc1	67*	11	-5	0
Cc1ccccc1Cc1c(C)nc2nc(SCC(=O)N3CCC(C)CC3)nn2c1C	7	-1	1	0
Cc1cc(C(=O)NC2CC2)c2ccccc2n1	2	-2	0	0
O=C(Nc1ccc(-c2nc3cc(Cl)ccc3o2)cc1)C(F)(F)F	-74	5	0	0
O=C(O)CN1C(=O)SC(Nc2ccccc2)C1=O (configuration not stated)	-7	0	-3	0
Cc1ccc(-c2cc(C(F)F)n3ncc(C(=O)Nc4cccnc4)c3n2)cc1	12	16	-1	0
SMILES	TEAD-YAP inh	MITF primary	GPR151 ag	FBW7 act
Cc1nc(C)n(-c2ccc(Nc3cc(-c4nn(-c5ccccc5C#N)cc4-c4ccccc4)ccn3)cc2)n1	33*	19	-2	0
COc1cc(C(=O)Nc2ccccc2C(=O)Nc2cccc(C(=O)O)c2)cc(OC)c1OC	1	1	0	0
Cc1ccc(NC(=S)N2CCN(c3ccccn3)CC2)c(C)c1	-3	13	1	0
COc1cc(/C=N/NC(=O)Cn2c(-c3nonc3N)nc3ccccc32)ccc1O	45*	6	0	0
Cc1nc2ncccn2c1-c1csc(Nc2ccc(N(C)C)cc2)n1	52*	26	-2	0
CC1(C)CC(=O)c2cnc3c(-c4ccc(Cl)cc4)cnn3c2C1	57*	0	0	0
Cc1cc(NS(=O)(=O)c2ccc(Cl)cc2)nn1CC(=O)NCc1ccco1	-8	-1	1	0

High-throughput results deposited in PubChem by The Scripps Research Institute Molecular Screening Center.
